PubChem BioAssay (NCATS)
Where “and” joins values, the source holds several entries; their conditions need not be identical. Identical values can stand only once. Results filed as inconclusive are left out. Calls of active or inactive are those of the source. Unless noted, calls follow the shape of the full dose curve.

What was measured:
[1] = Cell Viability - BJ (AID 421); conditions: BJ fibroblast viability, qHTS;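 also: potency is read from the fitted curve at half-maximal effect; cells exposed to compound for 40 hours at 37 °C before readout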
In short: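 Cytotoxicity in human BJ foreskin fibroblasts is scored as loss of cellular ATP after a 40-hour exposure, measured by luciferase luminescence. Controls are DMSO and 100 uM tamoxifen.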

[2] = Cell Viability - Jurkat (AID 426;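 active = dose-dependent loss of cell ATP signal giving a full or clear fitted curve, ranked by lower potency value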; also: potency is read from the fitted curve at half-maximal effect); conditions: qHTS
In short: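 Cytotoxicity was scored as loss of cellular ATP, measured by luciferase-based luminescence, in Jurkat clone E6-1 cells after 40 h compound treatment; tamoxifen and doxorubicin served as positive controls.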

[3] = Cell Viability - Hek293 (AID 427;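 active = compounds whose dose-response curve shows a full or clear partial loss of cell viability, called from curve shape rather than a numeric limit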;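 also: potency is read from the fitted curve at half-maximal effect; cells exposed to compound for 40 hours at 37 °C before reading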); conditions: qHTS
In short: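 qHTS, human embryonic kidney (adenovirus-transformed) cells; 40 hr cpd, 37 °C; CellTiter-Glo ATP luminescence. Norm: DMSO = 0, 100 uM tamoxifen = 100% inhibition. Hill-fit AC50.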

[4] = Cell Viability - HepG2 (AID 433); conditions: qHTS;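 also: potency is read from the fitted curve at half-maximal effect; potency for ATP loss meaning cytotoxicity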
In short: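 In this qHTS format, a 40 h, 37 °C compound incubation of HepG2 cells in complete medium precedes a 20 min CellTiter-Glo step at room temperature. Tamoxifen and doxorubicin serve as positive controls; Hill-equation fits yield AC50.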

[5] = Cell Viability - MRC5 (AID 434); conditions: MRC5 lung fibroblast viability, qHTS;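 also: potency is read from the fitted curve at half-maximal effect; potency reflects cytotoxicity seen as loss of intracellular ATP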
In short: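 ATP luminescence read-out (CellTiter-Glo, 20 min RT) after 40 hr, 37 °C compound exposure of 1500 MRC5 cells/well. Data normalized to DMSO (basal) and 100 uM tamoxifen (100% inhibition); AC50 from standard Hill equation.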

[6] = Cell Viability - SK-N-SH (AID 435); conditions: SK-N-SH neuroblastoma cell viability qHTS;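 also: potency is read from the fitted curve at half-maximal effect; compound exposure lasted 40 h at 37 °C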
In short: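 Human neuroblastoma line, 40 h exposure at 37 °C, ATP quantified via luciferase luminescence; DMSO and 100 uM tamoxifen define 0 and 100% inhibition for AC50 fitting.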

[7] = biological target: Mitogen-activated protein kinase 10 (Mus musculus) (UniProt Q61831); test: JNK3 AlphaScreen Assay (AID 530; active = well fitted curve in either direction with a large enough effect, not every such curve was filed as active;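 also: kinase came from lysate of stimulated human HepG2 cells; signal reports phosphorylation of biotinylated GST-cJun 1-79 at Ser73 with 10 µM ATP; % is scaled to controls: 0 for no effect and ±100 for the full control effect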); conditions: JNK3 lysate, c-Jun phosphorylation; series mostly up to 57.1 µM
In short: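 HepG2 lysate (IL-1b/TNFa pre-activated) + biotin-GST-cJun 1-79 + anti-pSer73 cJun; cpd titration, 15 min RT; ATP 10 uM start; Tris pH 7.6, MgCl2, DTT, vanadate; beads in EDTA buffer; AlphaScreen.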

[8] = Cell Viability - N2a (AID 540; active = well fitted curve in the direction sought with a large enough effect; an effect the other way counts as inactive or inconclusive;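 also: plate controls were DMSO alone for no effect and tamoxifen control for full effect; nearly all actives have a fitted effect of over 45% in size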); conditions: N2a mouse neuroblastoma cell viability; series mostly up to 92.2 µM
In short: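 In this qHTS cytotoxicity screen, ATP-dependent luciferase luminescence reports viable N2a cells after a 40 hr compound exposure in complete culture medium. Potencies are AC50 values from standard Hill equation fits.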

[9] = Cell Viability - NIH 3T3 (AID 541; active = well fitted curve in the direction sought with a large enough effect; an effect the other way counts as inactive or inconclusive;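 also: plate controls were DMSO alone for no effect and tamoxifen positive control for full effect; nearly all actives have a fitted effect of over 25% in size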); conditions: NIH 3T3 cell viability, qHTS; series mostly up to 92.2 µM
In short: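 In this cytotoxicity screen, acute toxicity is scored as an ATP drop measured by CellTiter-Glo in NIH 3T3 fibroblasts following a 40 hr, 37 °C incubation with compound.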

[10] = Cell Viability - HUV-EC-C (AID 542; active = well fitted curve in the direction sought with a large enough effect; an effect the other way counts as inactive or inconclusive; also: % is scaled to controls: 0 for no effect and ±100 for the full control effect; nearly all actives have a fitted effect of over 35% in size); conditions: HUV-EC-C endothelial cell viability, qHTS; series mostly up to 92.2 µM
In short: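 Concentration-dependent ATP loss in HUV-EC-C cells is the measure. Exposure lasts 40 hr at 37 °C; luminescence follows CellTiter-Glo addition, and Hill fits give AC50.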

[11] = Cell Viability - H-4-II-E (AID 543; active = well fitted curve in the direction sought with a large enough effect; an effect the other way counts as inactive or inconclusive; also: % is scaled to controls: 0 for no effect and ±100 for the full control effect; nearly all actives have a fitted effect of over 35% in size); conditions: H-4-II-E rat hepatoma viability; series mostly up to 92.2 µM
In short: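 AC50 from Hill-modelled qHTS concentration-response curves. H-4-II-E rat hepatoma cells in complete medium, 40 hr exposure at 37 °C, viability by CellTiter-Glo ATP luminescence.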

[12] = Cell Viability - SH-SY5Y (AID 544; active = well fitted curve in the direction sought with a large enough effect; an effect the other way counts as inactive or inconclusive;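 also: 0% = DMSO alone and -100% = 100 µM tamoxifen; nearly all actives have a fitted effect of over 55% in size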); conditions: SH-SY5Y neuroblastoma cell viability; series mostly up to 92.2 µM
In short: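 Quantitative HTS in SH-SY5Y neuroblastoma cells, 40 hr treatment at 37 °C, ATP content by luciferase luminescence; AC50 from Hill fits.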

[13] = Cell Viability - Renal Proximal Tubule (AID 545; active = well fitted curve in the direction sought with a large enough effect; an effect the other way counts as inactive or inconclusive;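 also: 0% = DMSO only and -100% = 100 µM tamoxifen; nearly all actives have a fitted effect of over 40% in size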); conditions: renal proximal tubule cells viability, primary cells of rat origin; series mostly up to 91.7 µM
In short: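 In this qHTS format, normal rat kidney-derived proximal tubule cells in complete culture medium receive compound titrations, then sit 40 hours at 37 °C before luciferase-based ATP quantitation; potency is reported as AC50 from concentration-response curves.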

[14] = biological target: Cytochrome P450 1A2 (Homo sapiens) (UniProt P05177); test: p450-cyp1a2 (AID 410); conditions: recombinant CYP1A2, luciferin-ME demethylation, luminescence; series mostly up to 57 µM; also: potency is read from the fitted curve at half-maximal effect;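 as to activity change, negative = inhibition: -100% = full effect of reference inhibitor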
In short: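 Read-out is luminescence from luciferin produced by CYP1A2 demethylation of Luciferin-ME (100uM, at Km). Detection reagent stopped the 60 min NADPH-dependent reaction; signals were normalized to 57 uM furafylline.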

[15] = biological target: Glucocorticoid receptor (Homo sapiens) (UniProt P04150); test: GR-GFP Redistribution (AID 450;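 active = compounds whose dose series gives a full or clear partial fitted curve of increased nuclear translocation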; also: potency is read from the fitted curve at half-maximal effect); conditions: U2OS GR-GFP nuclear translocation, laser cytometry, 2 h
[16] = biological target: Glucocorticoid receptor (Homo sapiens) (UniProt P04150); test: GR-EFC Redistribution (AID 451); conditions: CHO-K1 GR-EFC translocation, beta-gal luminescence, 2 h; also: potency is read from the fitted curve at half-maximal effect
In short: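 CHO-K1 cells expressing nuclear EA and GR-ED fragments of b-gal; compounds titrated up to 46 uM final, 2 h at 37 C. GR nuclear translocation read as complemented b-gal luminescence after 1 h RT detection.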

[17] = AP1 Signaling Pathway (AID 357; active = well fitted curve in either direction with a large enough effect, not every such curve was filed as active;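 also: ME-180 reporter cells stimulated with EGF at its EC50 level; % is scaled to controls: 0 for no effect and ±100 for the full control effect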); conditions: ME-180 AP-1-bla reporter, EGF-induced, beta-lactamase ratio, 5 h; series mostly up to 38 µM
In short: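 Beta-lactamase reporter under AP-1 response element, ME-180 background. Stimulus: EC50 EGF. Compound exposure 5 h, 37 °C. Detection: CCF4, 2.5 h RT, 460/530 nm. Values: AC50 from titration.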

[18] = NFAT Signaling Pathway (AID 444; active = well fitted curve in either direction with a large enough effect, not every such curve was filed as active;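 also: carbachol stimulus at about its EC50 of 1 µM final; % is scaled to controls: 0 for no effect and ±100 for the full control effect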); conditions: Jurkat NFAT-bla M1, carbachol, beta-lactamase ratio, 5 h; series mostly up to 38 µM
In short: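 Jurkat cells with NFAT-driven β-lactamase reporter and co-expressed M1 receptor, stimulated with carbachol (final 1 uM, ~EC50), compound titration, 5 h at 37 °C. CCF4 loaded 1 h at RT; 460/530 nm ratio gave %activity and AC50.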

[19] = Stat Signaling Pathway (AID 446; active = well fitted curve in either direction with a large enough effect, not every such curve was filed as active;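 also: ME-180 cervical cancer cells given 40 pM IL-6 alongside compound; SIE-controlled beta-lactamase reporter measured as 460/530 nm FRET emission ratio; % is scaled to controls: 0 for no effect and ±100 for the full control effect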); conditions: ME-180 (cervical carcinoma) SIE beta-lactamase reporter, IL-6 stimulated, 5 h; series mostly up to 17.2 µM
In short: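 Emission at 460 and 530 nm (excitation 405 nm) reports SIE-controlled beta-lactamase in ME-180 cells. Cells received compound with 40 pM IL-6 for 5 hrs at 37 C; data scaled between 300 pM IL-6 and 125 nM JAK-inhibitor controls.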

[20] = biological target: Lysosomal acid glucosylceramidase (Homo sapiens) (UniProt P04062); test: Glucocerebrosidase-p2 (AID 348; in the data active = potency below about 10 µM; also: potency is read from the fitted curve at half-maximal effect); conditions: purified GBA, blue fluorogenic substrate, 40 min
In short: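 Normal human glucocerebrosidase (0.2 nM) with blue fluorogenic substrate (80 uM final) in citrate/phosphate pH 5.9 with 10mM sodium taurocholate, 0.01% tween-20; 40 min RT, NaOH/glycine stop; fluorescence Ex 365/Em 440; AC50 from a titration from 0.6 nM upwards.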

Sequence of Glucocorticoid receptor (Homo sapiens) (P04150 whole entry, looked up, the tested form may be a part): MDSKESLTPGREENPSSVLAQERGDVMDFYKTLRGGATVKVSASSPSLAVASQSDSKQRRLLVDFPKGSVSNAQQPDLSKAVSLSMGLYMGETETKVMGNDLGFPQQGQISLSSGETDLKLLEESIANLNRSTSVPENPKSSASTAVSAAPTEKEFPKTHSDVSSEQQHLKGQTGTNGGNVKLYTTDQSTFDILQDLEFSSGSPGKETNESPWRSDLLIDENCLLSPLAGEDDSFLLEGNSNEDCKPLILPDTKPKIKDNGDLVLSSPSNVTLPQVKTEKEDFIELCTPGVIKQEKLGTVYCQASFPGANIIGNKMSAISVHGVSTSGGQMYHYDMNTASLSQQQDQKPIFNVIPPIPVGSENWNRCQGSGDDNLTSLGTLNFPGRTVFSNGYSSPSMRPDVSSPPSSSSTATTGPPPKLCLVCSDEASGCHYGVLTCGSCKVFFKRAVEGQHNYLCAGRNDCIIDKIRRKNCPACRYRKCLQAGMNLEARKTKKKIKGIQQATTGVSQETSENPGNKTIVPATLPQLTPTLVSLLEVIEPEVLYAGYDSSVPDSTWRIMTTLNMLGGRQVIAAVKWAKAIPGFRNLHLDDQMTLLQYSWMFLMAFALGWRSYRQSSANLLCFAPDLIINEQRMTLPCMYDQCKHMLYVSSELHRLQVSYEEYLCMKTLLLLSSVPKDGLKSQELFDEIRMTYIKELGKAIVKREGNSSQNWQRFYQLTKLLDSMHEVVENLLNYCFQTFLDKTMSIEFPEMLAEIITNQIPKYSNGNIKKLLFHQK
Sequence of Cytochrome P450 1A2 (Homo sapiens) (P05177 whole entry, looked up): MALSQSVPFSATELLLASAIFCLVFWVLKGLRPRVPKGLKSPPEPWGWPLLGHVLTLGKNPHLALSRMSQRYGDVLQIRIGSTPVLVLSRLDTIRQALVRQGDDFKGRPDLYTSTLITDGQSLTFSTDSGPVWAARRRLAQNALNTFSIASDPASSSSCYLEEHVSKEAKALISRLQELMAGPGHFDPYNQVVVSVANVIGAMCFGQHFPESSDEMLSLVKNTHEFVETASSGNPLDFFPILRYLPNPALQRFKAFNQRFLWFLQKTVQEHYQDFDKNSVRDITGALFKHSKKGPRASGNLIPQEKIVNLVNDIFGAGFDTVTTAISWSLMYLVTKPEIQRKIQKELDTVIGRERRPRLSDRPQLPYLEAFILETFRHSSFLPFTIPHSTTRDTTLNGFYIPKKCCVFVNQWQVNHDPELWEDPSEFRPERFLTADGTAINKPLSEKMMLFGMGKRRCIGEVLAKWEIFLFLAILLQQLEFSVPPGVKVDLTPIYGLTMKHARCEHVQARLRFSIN
Sequence of Lysosomal acid glucosylceramidase (Homo sapiens) (P04062 whole entry, looked up): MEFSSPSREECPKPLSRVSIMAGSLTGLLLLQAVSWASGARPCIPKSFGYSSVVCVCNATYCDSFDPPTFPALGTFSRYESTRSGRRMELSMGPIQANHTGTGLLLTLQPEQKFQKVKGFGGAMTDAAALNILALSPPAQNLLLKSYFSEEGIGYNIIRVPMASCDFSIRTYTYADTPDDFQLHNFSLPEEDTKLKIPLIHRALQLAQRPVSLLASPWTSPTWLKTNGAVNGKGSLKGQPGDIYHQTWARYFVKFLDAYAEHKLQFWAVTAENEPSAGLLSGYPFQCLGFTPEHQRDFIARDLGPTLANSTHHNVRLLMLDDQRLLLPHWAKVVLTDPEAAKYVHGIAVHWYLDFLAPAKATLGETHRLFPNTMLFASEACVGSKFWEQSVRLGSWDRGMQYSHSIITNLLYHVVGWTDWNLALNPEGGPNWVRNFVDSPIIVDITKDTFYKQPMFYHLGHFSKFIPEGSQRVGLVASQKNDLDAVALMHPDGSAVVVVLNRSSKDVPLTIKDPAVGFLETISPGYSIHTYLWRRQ

O=C(O)CC(O)(CC(=O)O)C(=O)O
inactive: Potency [1] > 92 µM | Potency [3] > 92 µM | Potency [4] > 92 µM | Potency [5] > 92 µM | Potency [6] > 92 µM | outcome [7] | outcome [8] | outcome [9] | outcome [10] | outcome [11] | outcome [12] | outcome [13]
active: Potency [2] 58 µM

C=Cc1ccccc1
inactive: Potency [1] > 92 µM | Potency [2] > 92 µM | Potency [3] > 92 µM | Potency [4] > 92 µM | Potency [5] > 92 µM | Potency [6] > 92 µM | outcome [7] | outcome [8] | outcome [9] | outcome [10] | outcome [11] | outcome [12] | outcome [13]

COC(C)=O
inactive: Potency [1] > 92 µM | Potency [2] > 92 µM | Potency [3] > 92 µM | Potency [4] > 92 µM | Potency [5] > 92 µM | Potency [6] > 92 µM | outcome [7] | outcome [8] | outcome [9] | outcome [10] | outcome [11] | outcome [12] | outcome [13]

COC1=CC(=O)C[C@@H](C)[C@@]12Oc1c(Cl)c(OC)cc(OC)c1C2=O
inactive: Potency [14] | Potency [15] > 46 µM | Potency [16] > 46 µM | outcome [7]

C[C@]12CC[C@@H]3c4ccc(OS(=O)(=O)O)cc4CC[C@H]3[C@@H]1CCC2=O
inactive: outcome [17] | outcome [18] | outcome [19] | Potency [15] > 20.6 µM

CN(C)CCCn1cc(C2=C(c3c[nH]c4ccccc34)C(=O)NC2=O)c2ccccc21
inactive: Potency [15] > 46 µM | Potency [16] > 46 µM
active: Potency [14] 7.94 µM

CCc1ccccc1OC[C@@H](O)CN[C@H]1CCCc2ccccc21
active: Potency [14] 12.6 µM
inactive: Potency [15] > 46 µM | Potency [16] > 46 µM | outcome [7]

CC(C)CCNC(=O)[C@H](CC(C)C)NC(=O)[C@H]1O[C@@H]1C(=O)O
inactive: outcome [17] | outcome [18] | outcome [19] | Potency [15] > 20.6 µM

CCCCCCCCCC(=O)O
inactive: Potency [1] > 92 µM | Potency [2] > 92 µM | Potency [3] > 92 µM | Potency [4] > 92 µM | Potency [5] > 92 µM | Potency [6] > 92 µM | outcome [7] | outcome [8] | outcome [9] | outcome [10] | outcome [11] | outcome [12] | outcome [13]

CN(C)Cc1ccccc1
inactive: Potency [1] > 92 µM | Potency [2] > 92 µM | Potency [3] > 92 µM | Potency [4] > 92 µM | Potency [5] > 92 µM | Potency [6] > 92 µM | outcome [7] | outcome [8] | outcome [9] | outcome [10] | outcome [11] | outcome [12] | outcome [13]

NCCCC(=O)O
inactive: outcome [17] | Potency [14] | outcome [18] | Potency [15] > 46 µM | Potency [16] > 46 µM | outcome [7]

COc1cc(C[C@H]2C(=O)OC[C@@H]2Cc2ccc(OC)c(OC)c2)ccc1O
inactive: Potency [16] > 46 µM | outcome [7]
active: Potency [14] 31.6 µM

CC(=O)C1=C(O)C=C2Oc3c(C(C)=O)c(O)c(C)c(O)c3[C@]2(C)C1=O
inactive: Potency [15] > 46 µM | Potency [16] > 46 µM | outcome [7]
active: Potency [14] 2 µM

Cc1ccc(OC[C@H](O)[C@H](C)NC(C)C)c2c1CCC2
inactive: outcome [17] | outcome [18] | outcome [19] | Potency [15] > 46 µM | Potency [16] > 46 µM | outcome [7]
active: Potency [14] 1.58 µM and 398 nM

COc1ccc2[nH]c(=O)c3c(c2c1)OC(C)(C)C=C3
inactive: Potency [15] > 46 µM | Potency [16] > 46 µM | outcome [7]
active: Potency [14] 0.316 µM

O=C(O)c1cc2ccccc2c(Cc2c(O)c(C(=O)O)cc3ccccc23)c1O
inactive: Potency [20] > 11.4 µM | activity change, negative = inhibition [17] 13.4% [at 7.69 µM] | activity change, negative = inhibition [14] -4% [at 2.29 µM] | activity change, negative = inhibition [18] 6.69% [at 7.69 µM] | outcome [19] | Potency [16] > 9.22 µM | activity change, negative = inhibition [7] 3.49% [at 11.4 µM]
